# Source: PubChem BioAssay (EPA / NIEHS)
# Records with an inconclusive call do not appear. The source made the active and inactive calls. The calls were made as follows, unless noted: active = hit-call score of the fitted dose curve at least 0.9, where 1 is the maximum; inactive = score below 0.9.
# Key:
# [1] = ATG_NF_kB_CIS: Attagene CIS-FACTORIAL HepG2 Assay for human Nuclear Factor Kappa B (NF-kB) (AID 2282991); settings: HepG2 Attagene cis-factorial NF-kB reporter mRNA; actives raise or lower the signal
# Procedure, shortened: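 HepG2 cells transfected with cis-promoter-driven reporter units, so endogenous transcription factor activity is measured. Reporter mRNA quantified 24 h after dosing by RT-PCR and capillary electrophoresis, with bidirectional fitting against DMSO.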
# [2] = ATG_NRF2_ARE_CIS: Attagene CIS-FACTORIAL HepG2 Assay for human Nuclear Factor Erythroid 2 Related Factor 2 (NFR2) response to Antioxidant Response Elements (ARE) (AID 2282992); settings: HepG2 Attagene ARE/NRF2 reporter, transcription factor activity; actives raise or lower the signal;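 as to AC50: reporter mRNA level measured by RT-PCR and capillary electrophoresis fluorescence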
# Procedure, shortened: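 Fluorescence intensity of reporter-specific cDNA fragments, separated by capillary electrophoresis, reflects mRNA induction in transfected HepG2 cells at 24 h. Activity is fitted bidirectionally, DMSO serving as baseline.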
# [3] = ATG_Oct_MLP_CIS: Attagene CIS-FACTORIAL HepG2 Assay for human Octamer-Binding Transcription Factor (Oct) (AID 2282993); settings: HepG2 Attagene cis-factorial Oct reporter, mRNA; actives raise or lower the signal
# Procedure, shortened: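 Using HepG2 cells bearing transfected cis-reporter constructs, mRNA induction was read after 24 h by fluorescent RT-PCR and capillary electrophoresis, with DMSO defining baseline for gain- or loss-of-signal fits.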
# [4] = molecular target: Cellular tumor antigen p53 (Homo sapiens) (UniProt P04637); experiment: ATG_p53_CIS: Attagene CIS-FACTORIAL HepG2 Assay for human p53 Transcription Factor (AID 2282994); settings: HepG2 p53 cis-element reporter, Attagene mRNA; actives raise or lower the signal
# Chain of Cellular tumor antigen p53 (Homo sapiens) (P04637 whole entry, looked up): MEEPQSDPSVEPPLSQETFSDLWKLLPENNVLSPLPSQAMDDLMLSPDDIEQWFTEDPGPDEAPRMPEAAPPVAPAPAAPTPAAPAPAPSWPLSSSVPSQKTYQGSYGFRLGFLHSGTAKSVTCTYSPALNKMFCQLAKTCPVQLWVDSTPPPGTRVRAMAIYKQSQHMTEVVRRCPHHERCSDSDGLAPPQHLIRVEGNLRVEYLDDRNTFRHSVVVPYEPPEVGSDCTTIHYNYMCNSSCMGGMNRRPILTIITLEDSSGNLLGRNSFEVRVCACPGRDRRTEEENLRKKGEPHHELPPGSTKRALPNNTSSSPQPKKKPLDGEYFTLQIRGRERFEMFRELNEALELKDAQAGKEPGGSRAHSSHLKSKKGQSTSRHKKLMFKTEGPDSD
# Procedure, shortened: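 Transiently transfected HepG2 (multiple cis reporter transcription units); exposure 24 h; reporter RNA via RT-PCR, 6-FAM extension, 2 h HpaI digest at 37 C, CE detection; DMSO baseline.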
# [5] = BSK_3C_TissueFactor: BioMAP Diversity Plus: 3C Assay for Tissue Factor Biomarker Activity (AID 2282997); settings: BioMAP 3C HUVEC, tissue factor biomarker readout; actives raise or lower the signal
# Procedure, shortened: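 Tissue Factor measured by ELISA, 24 h after treatment of primary HUVEC in the BioMAP 3C setting.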
# [6] = BSK_3C_uPAR: BioMAP Diversity Plus: 3C Assay for Urokinase-type plasminogen activator receptor (uPAR) Biomarker Activity (AID 2282998); settings: BioMAP 3C HUVEC, uPAR biomarker ELISA; actives raise or lower the signal
# Procedure, shortened: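 In this endothelial cell-based assay, human umbilical vein primary cells were treated with chemicals and harvested at 24 h. uPAR was quantified using ELISA, with gains or losses fitted relative to DMSO controls.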
# [7] = BSK_3C_VCAM1: BioMAP Diversity Plus: 3C Assay for Vascular cell adhesion molecule 1 (VCAM1) Biomarker Activity (AID 2282999); settings: BioMAP 3C HUVEC, VCAM1 ELISA, cytokine-stimulated; actives raise or lower the signal
# Procedure, shortened: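 Activity fitted in both directions relative to DMSO, with ELISA measurement of the surface marker on primary HUVEC (3C) at 24 h post-treatment; parallel SRB staining (0.1% SRB, TCA-fixed, 560 nm) flagged overt cytotoxicity.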
# [8] = BSK_4H_Eotaxin3: BioMAP Diversity Plus: 4H Assay for Eotaxin 3 Biomarker Activity (AID 2283000); settings: primary human endothelial cells (HUVEC); actives raise or lower the signal;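 as to outcome: CCL26 protein level quantified by ELISA in parallel with SRB cytotoxicity check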
# Procedure, shortened: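 Eotaxin-3 (CCL26) levels were measured by ELISA in HUVEC primary cultures 24 h post-dosing. Gain or loss of signal was fitted in both directions, with DMSO serving as baseline and negative control.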
# [9] = molecular target: human Peroxisome Proliferator-activated Receptor delta (PPARd), PPARD (gene 5467) (UniProt Q03181); experiment: ATG_PPARd_TRANS: Attagene TRANS-FACTORIAL HepG2 Assay for human Peroxisome Proliferator-activated Receptor delta (PPARd) (AID 2283002; active = hit-call score of the fitted dose curve at least 0.9, where 1 is the maximum)
# Chain of human Peroxisome Proliferator-activated Receptor delta (PPARd), PPARD (gene 5467) (Q03181 whole entry, looked up): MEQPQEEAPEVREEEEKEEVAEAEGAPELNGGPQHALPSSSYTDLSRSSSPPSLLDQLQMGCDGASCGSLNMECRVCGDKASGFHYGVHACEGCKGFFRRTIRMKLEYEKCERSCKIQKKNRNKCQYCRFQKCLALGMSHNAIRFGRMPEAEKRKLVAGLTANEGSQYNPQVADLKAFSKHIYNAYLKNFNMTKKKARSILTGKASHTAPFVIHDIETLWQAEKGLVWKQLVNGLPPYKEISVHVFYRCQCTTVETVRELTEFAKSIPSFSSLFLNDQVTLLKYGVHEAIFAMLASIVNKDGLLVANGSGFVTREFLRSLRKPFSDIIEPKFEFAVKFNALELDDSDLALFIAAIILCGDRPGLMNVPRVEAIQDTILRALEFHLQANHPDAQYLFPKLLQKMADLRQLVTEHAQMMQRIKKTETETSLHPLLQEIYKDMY
# Procedure, shortened: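 Cell-based TRANS reporter: HepG2, transient MRTU transfection, 24 h exposure. Readout = reporter mRNA (RT-PCR/CE, 6-FAM). Gain-of-signal fit vs DMSO control.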
# [10] = molecular target: human Peroxisome Proliferator-activated Receptor alpha (PPARa), PPARA (gene 5465) (UniProt Q07869); experiment: ATG_PPARa_TRANS: Attagene TRANS-FACTORIAL HepG2 Assay for human Peroxisome Proliferator-activated Receptor alpha (PPARa) (AID 2283001; active = hit-call score of the fitted dose curve at least 0.9, where 1 is the maximum;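 as to AC50: potency for gain of reporter signal over DMSO so agonist or activator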)
# Chain of human Peroxisome Proliferator-activated Receptor alpha (PPARa), PPARA (gene 5465) (Q07869 whole entry, looked up, the tested form may be a part): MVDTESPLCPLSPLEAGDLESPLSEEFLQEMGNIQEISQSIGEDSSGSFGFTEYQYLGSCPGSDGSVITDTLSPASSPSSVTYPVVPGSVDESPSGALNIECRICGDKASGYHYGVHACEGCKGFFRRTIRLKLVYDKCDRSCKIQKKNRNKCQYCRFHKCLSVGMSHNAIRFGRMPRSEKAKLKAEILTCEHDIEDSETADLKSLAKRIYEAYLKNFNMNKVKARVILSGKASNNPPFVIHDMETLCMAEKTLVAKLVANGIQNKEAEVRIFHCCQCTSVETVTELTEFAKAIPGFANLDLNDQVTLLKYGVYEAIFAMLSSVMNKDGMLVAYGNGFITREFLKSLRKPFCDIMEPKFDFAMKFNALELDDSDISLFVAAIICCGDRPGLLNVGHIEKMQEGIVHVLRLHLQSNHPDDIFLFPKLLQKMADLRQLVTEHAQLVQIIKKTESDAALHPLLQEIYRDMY
# Procedure, shortened: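 Reporter transcripts quantified by RT-PCR plus capillary electrophoresis after 24 h treatment, fitted upward relative to DMSO. Cells: human HepG2 transiently carrying multiple GAL4-UAS reporter units driven by NR-Gal4 chimeras.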
compound,measurement,setting,value
OC(Cc1ccccc1Cl)(Cn1[nH]cnc1=S)C1(Cl)CC1 (centres undefined),outcome,[1],inactive
same,AC50,[2],12.1 µM (active)
same,outcome,[3],inactive
same,AC50,[4],75.7 µM (active)
same,outcome,[5],inactive
same,AC50,[6],20 µM (active)
same,outcome,[7],inactive
same,AC50,[8],20 µM (active)
same,outcome,[9],inactive
CCOP(=O)(OCC)OC(=CCl)c1ccc(Cl)cc1Cl,outcome,[1],inactive
same,AC50,[2],7.84 µM (active)
same,outcome,[3],inactive
same,outcome,[4],inactive
same,AC50,[5],20 µM (active)
same,AC50,[6],31.5 µM (active)
same,outcome,[7],inactive
same,AC50,[8],30.9 µM (active)
same,outcome,[9],inactive
Nc1c(Oc2ccccc2)cc(O)c2c1C(=O)c1ccccc1C2=O,outcome,[1],inactive
same,AC50,[2],2.25 µM (active)
same,outcome,[3],inactive
same,outcome,[4],inactive
same,outcome,[5],inactive
same,outcome,[6],inactive
same,outcome,[7],inactive
same,AC50,[8],10 µM (active)
same,outcome,[10],inactive
same,outcome,[9],inactive
O=S(=O)(C(Cl)(Cl)Cl)C(Cl)(Cl)Cl,AC50,[1],15.6 µM (active)
same,AC50,[2],2.87 µM (active)
same,AC50,[3],16.4 µM (active)
same,AC50,[4],15.1 µM (active)
same,AC50,[5],1.11 µM (active)
same,AC50,[6],1.24 µM (active)
same,AC50,[7],2.08 µM (active)
same,AC50,[8],1.47 µM (active)
same,outcome,[10],inactive
same,outcome,[9],inactive
N#CCCC(Br)(C#N)CBr (centres undefined),AC50,[1],33.4 µM (active)
same,outcome,[2],inactive
same,AC50,[3],50 µM (active)
same,AC50,[4],52.8 µM (active)
same,AC50,[5],7.47 µM (active)
same,AC50,[6],5.36 µM (active)
same,AC50,[7],7.92 µM (active)
same,AC50,[8],8.6 µM (active)
same,outcome,[10],inactive
O=C(CCl)NCO,outcome,[1],inactive
same,AC50,[2],65.2 µM (active)
same,outcome,[3],inactive
same,outcome,[4],inactive
same,outcome,[5],inactive
same,outcome,[6],inactive
same,outcome,[7],inactive
same,outcome,[8],inactive
same,outcome,[9],inactive
O=C(NC(=O)c1c(F)cccc1F)Nc1cc(Cl)c(OC(F)(F)C(F)C(F)(F)F)cc1Cl (centres undefined),outcome,[1],inactive
same,AC50,[2],73 µM (active)
same,outcome,[3],inactive
same,outcome,[4],inactive
same,outcome,[10],inactive
CC(C=O)Cc1ccc2c(c1)OCO2 (centres undefined),outcome,[1],inactive
same,outcome,[2],inactive
same,outcome,[3],inactive
same,outcome,[4],inactive
same,outcome,[5],inactive
same,outcome,[6],inactive
same,outcome,[7],inactive
same,outcome,[8],inactive
same,outcome,[10],inactive
same,outcome,[9],inactive
[Cl][Sn]([c]1ccccc1)([c]1ccccc1)[c]1ccccc1,AC50,[1],0.232 µM (active)
same,AC50,[2],0.0785 µM (active)
same,AC50,[3],0.25 µM (active)
same,AC50,[4],0.167 µM (active)
same,AC50,[5],0.297 µM (active)
same,AC50,[6],0.141 µM (active)
same,AC50,[7],0.177 µM (active)
same,AC50,[8],0.0985 µM (active)
same,AC50,[9],0.249 µM (active)
C#CCOC(=O)/C=C(C)/C=C/CC(C)CCCC(C)C (centres undefined),outcome,[1],inactive
same,AC50,[2],57.3 µM (active)
same,AC50,[3],35.7 µM (active)
same,outcome,[4],inactive
same,outcome,[5],inactive
same,AC50,[6],33.5 µM (active)
same,outcome,[7],inactive
same,AC50,[8],20 µM (active)
same,outcome,[9],inactive
OCC(c1ccc(Cl)cc1)c1ccc(Cl)cc1,outcome,[1],inactive
same,AC50,[2],43.6 µM (active)
same,AC50,[3],57.9 µM (active)
same,outcome,[4],inactive
same,AC50,[10],55 µM (active)
Cc1cccc(OP(=O)(Oc2cccc(C)c2)Oc2cccc(C)c2)c1,outcome,[1],inactive
same,AC50,[2],21.9 µM (active)
same,outcome,[3],inactive
same,outcome,[4],inactive
same,outcome,[5],inactive
same,outcome,[6],inactive
same,outcome,[7],inactive
same,outcome,[8],inactive
same,outcome,[9],inactive
BrCCCCBr,outcome,[1],inactive
same,outcome,[2],inactive
same,outcome,[3],inactive
same,outcome,[4],inactive
same,outcome,[10],inactive
CCN(CC)C(=O)C(Cl)=C(C)OP(=O)(OC)OC,outcome,[1],inactive
same,AC50,[2],38.6 µM (active)
same,outcome,[3],inactive
same,outcome,[4],inactive
same,outcome,[5],inactive
same,outcome,[6],inactive
same,outcome,[7],inactive
same,outcome,[8],inactive
same,outcome,[10],inactive
same,outcome,[9],inactive
c1ccc(-c2cccc(-c3ccccc3)c2)cc1,outcome,[1],inactive
same,AC50,[2],40.9 µM (active)
same,outcome,[3],inactive
same,outcome,[4],inactive
same,AC50,[5],4.68 µM (active)
same,AC50,[6],20 µM (active)
same,AC50,[7],20 µM (active)
same,AC50,[8],20 µM (active)
same,outcome,[10],inactive
C[C@H]1C(=O)O[C@@H]2CCN3CC=C(COC(=O)[C@](C)(O)[C@]1(C)O)[C@H]23,outcome,[1],inactive
same,outcome,[2],inactive
same,outcome,[3],inactive
same,outcome,[4],inactive
same,outcome,[9],inactive
CCC[CH2][Sn]([Cl])([Cl])[CH2]CCC,AC50,[1],1.99 µM (active)
same,AC50,[2],0.315 µM (active)
same,AC50,[3],0.949 µM (active)
same,outcome,[4],inactive
same,outcome,[9],inactive
CCCCOC(C)=O,outcome,[1],inactive
same,outcome,[2],inactive
same,outcome,[3],inactive
same,outcome,[4],inactive
same,outcome,[10],inactive
same,outcome,[9],inactive
O=C(NC(=O)c1c(F)cccc1F)Nc1cc(Cl)c(Oc2ncc(C(F)(F)F)cc2Cl)c(Cl)c1,outcome,[1],inactive
same,AC50,[2],31.9 µM (active)
same,outcome,[3],inactive
same,outcome,[4],inactive
same,outcome,[9],inactive
COC(=O)Nc1cccc(OC(=O)Nc2cccc(C)c2)c1,outcome,[1],inactive
same,outcome,[2],inactive
same,outcome,[3],inactive
same,outcome,[4],inactive
same,outcome,[9],inactive
CCCCOP(=O)(CCCC)OCCCC,outcome,[1],inactive
same,outcome,[2],inactive
same,outcome,[3],inactive
same,outcome,[4],inactive
same,outcome,[9],inactive
CCCCS(=O)(=O)Cl,outcome,[1],inactive
same,outcome,[2],inactive
same,outcome,[3],inactive
same,outcome,[4],inactive
same,outcome,[9],inactive
C=CCOC(F)(C(F)(F)F)C(F)(F)F,outcome,[1],inactive
same,outcome,[2],inactive
same,outcome,[3],inactive
same,outcome,[4],inactive
same,outcome,[10],inactive
same,outcome,[9],inactive
CCCCN(CCCCO)N=O,outcome,[1],inactive
same,outcome,[2],inactive
same,outcome,[3],inactive
same,outcome,[4],inactive
same,outcome,[9],inactive
C=C(C)[C@@H]1CC=C(C=O)CC1,outcome,[1],inactive
same,AC50,[2],80.5 µM (active)
same,outcome,[3],inactive
same,outcome,[4],inactive
same,outcome,[9],inactive
